Assay type in all cases: functional
Assay [1] addresses Solute carrier family 2, facilitated glucose transporter member 1 (Homo sapiens) (UniProt P11166). In words: ST_JUDE_LEISH: Cytotoxicity at 2uM final concentration against transgenic Leishmania Mexicana promastigotes LmGLUT1 that are glucose transport deficient and complemented with the human glucose transporter GLUT1. Activity is measured by DNA content using SYBR green in vitro.

Assay [2] addresses Hexose transporter 1 (Plasmodium falciparum) (UniProt O97467). In words: ST_JUDE_LEISH: Cytotoxicity at 2uM final concentration against transgenic Leishmania Mexicana promastigotes LmPfHT that are glucose transport deficient and complemented with the Plasmodium falciparum hexose transporter. Activity is measured by DNA content using SYBR green in vitro.
In assay [3] the target is Glucose transporter (Leishmania mexicana) (UniProt O61059). In words: ST_JUDE_LEISH: Cytotoxicity at 2uM final concentration against transgenic Leishmania Mexicana promastigotes LmGT2 that are glucose transport deficient and complemented with the L. Mexicana glucose transporter 2. Activity is measured by DNA content using SYBR green in vitro.

Sequence of Solute carrier family 2, facilitated glucose transporter member 1 (Homo sapiens) (P11166 whole entry): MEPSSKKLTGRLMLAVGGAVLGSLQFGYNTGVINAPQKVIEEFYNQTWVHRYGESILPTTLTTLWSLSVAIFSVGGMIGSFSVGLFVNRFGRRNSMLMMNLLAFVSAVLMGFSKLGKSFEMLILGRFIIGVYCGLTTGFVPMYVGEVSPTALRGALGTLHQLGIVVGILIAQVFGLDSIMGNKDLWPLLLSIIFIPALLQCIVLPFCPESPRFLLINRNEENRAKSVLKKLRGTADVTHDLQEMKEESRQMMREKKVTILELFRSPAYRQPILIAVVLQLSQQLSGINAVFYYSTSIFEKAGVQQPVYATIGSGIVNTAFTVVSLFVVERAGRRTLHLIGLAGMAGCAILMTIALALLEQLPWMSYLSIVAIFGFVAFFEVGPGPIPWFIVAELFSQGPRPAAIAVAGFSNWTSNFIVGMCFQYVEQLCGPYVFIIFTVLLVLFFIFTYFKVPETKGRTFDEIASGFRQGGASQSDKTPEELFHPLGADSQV

For orientation: inhibition means the drop in the measured response relative to a control, in per cent. For the compound `CCCCN(CCCC)C(=N)c1cccc2c1CCCC2`, the inhibition in assay [1] came out at 2.36%; in assay [2], 3.35%; in assay [3], 2.45%.
The corresponding values for `O=C(/C=C/c1ccc(Cl)c(Cl)c1)N1CCC(CN2CCC(Cc3cc4ccccc4[nH]3)CC2)CC1` are 0.17%, 2.49% and 0.81%.
The corresponding values for `O=C(c1ccccc1)N1COCC(CCN2CCC(N3CCCC3)CC2)(c2ccc(Cl)c(Cl)c2)C1` (stereo not given) are 2.71%, -0.49% and 2.59%.
The corresponding values for `CCCCCCN1CCCN(Cc2ccc(C(=O)Nc3cccc(CC)c3)cc2)CC1` are 4.76%, 3.36% and 8.83%.
As for `Cc1ccc(N2C(=O)C3C(C2=O)C2(c4ccccc4)C(=O)C3(c3ccccc3)C(c3ccccc3)=C2c2ccccc2)cc1` (stereo not given), the inhibition in assay [1] was 0.73%; in assay [2] it was 0.67%; in assay [3] it was -1.83%.
The corresponding values for `Cc1ccc(Nc2nnc(SCC(=O)Nc3ccc(CN4CCCC4)cc3)s2)cc1` are 0.83%, -0.59% and 0.85%.
Taken in the same sequence, the figures for `O=C(Nc1ccc(Cl)cc1)c1ccc(CN2CCCN(Cc3cccc(Cl)c3)CC2)cc1` were -0.65%, -1.08% and -0.52%.
The corresponding values for `Cc1cc(-c2ccc3occ(CCN)c3c2)cnc1N` are 1.36%, 0.86% and 1.13%.
`CC(N)(Cc1ccc(O)cc1)c1nnn[nH]1` (stereo not given): the inhibition in assay [1] is -0.06%; in assay [2], 1.3%; in assay [3], -0.23%.
Taken in the same sequence, the figures for `O=C(Nc1ccc(CN2CCOCC2)cc1)c1ccc(-c2cc(Cl)ccc2Cl)o1` were 11%, 8.63% and 7.99%.
Consider `CCn1ccc2c(N3CCCCS3(=O)=O)cc(C(=O)N[C@@H](Cc3ccccc3)[C@H](O)CNC(C)(C)CCCC(C)C)cc21`, for which the values for the inhibition in assay [1], in assay [2] and in assay [3] were 2.17%, 1.95% and 5.14%, respectively.
Regarding `c1cncc(CN2CCN(Cc3ccc(-c4ccc(-c5nc6ccccc6[nH]5)s4)cc3)CC2)c1`, the inhibition in assay [1] was determined as 12.2%; in assay [2] it was 7.69%; in assay [3], 1.44%.
Taken in the same sequence, the figures for `Cc1cc2c(NC(=O)NC3CCN(CCc4cccc(Cl)c4)CC3)cccc2cn1` were -1.26%, 1.1% and -3.28%.
Taken in the same sequence, the figures for `O=C(NC1CCC(N2CCN(c3cccc(C(F)(F)F)c3)CC2)CC1)c1cc2ccccc2[nH]1` (stereo not given) were 8.24%, 6.44% and 5.57%.
Regarding `CCOC(=O)N1CCN(C(=O)Nc2ccc(Cl)cc2)CC1`, the inhibition in assay [1] came out at 1.34%; in assay [2], 1%; in assay [3] it was 0.32%.
Taken in the same sequence, the figures for `CC1(C)CN2CCCC2c2cc(NC(=O)/C=C/c3ccccc3Cl)ccc21` (stereo not given) were 3.26%, 2.04% and 0.94%.
The corresponding values for `CCC(=Cc1cccc([N+](=O)[O-])c1)C(=O)NCC1CCN(c2nc3cc(OC)c(OC)cc3c(=N)[nH]2)CC1` are 5.64%, 7.07% and 6.83%.
The corresponding values for `CCC(C)c1ccc(-n2c(Nc3ccccc3)nc3cc(S(N)(=O)=O)ccc32)cc1` (stereo not given) are 12.3%, 6.89% and 5.77%.
As for `c1ccc(CNc2nc(NCCc3c[nH]cn3)nc(NCc3cccc4ccccc34)n2)cc1`, the inhibition in assay [1] is -1.52%; in assay [2] it was 0.21%; in assay [3], -0.28%.
Taken in the same sequence, the figures for `COc1ccc2ncc(F)c(CCN3CC[C@H](NCc4cc(C#N)c5c(c4)OCCO5)[C@H](O)C3)c2c1` were 42.4%, 57.5% and 70.8%.
The corresponding values for `COc1ccc(-c2cccc(NC(=O)c3cccc(C#N)c3)c2)cc1CN(C)CCN(C)C` are 1.23%, 1.39% and 0.48%.
The corresponding values for `N#Cc1cc(C(=O)c2cc(Cl)ccc2O)cn(-c2cccc(C(F)(F)F)c2)c1=O` are 8.27%, 7.71% and 5.33%.
In the case of `O=C(Oc1ccc(C2CNCCc3c2cc(OC(=O)c2ccc(O)cc2)c(OC(=O)c2ccc(O)cc2)c3Cl)cc1)c1ccc(O)cc1` (stereo not given), the inhibition came out at 4.39% in assay [1], 5.32% in assay [2] and 4.76% in assay [3].
Taken in the same sequence, the figures for `COc1ccc2nccc([C@@H](O)CN3CCC(NCc4cnc5c(c4)NC(=O)CS5)C(F)C3)c2c1` (stereo not given in full) were -0.32%, -0.31% and 0.86%.
The corresponding values for `COc1ccc(-c2nc(NC(=O)CS(=O)(=O)c3ccc(C)cc3)sc2C)cc1` are 8.39%, 6.4% and 0.17%.
As for `CN(C)C(=O)CC(=O)NCc1c(Cl)cccc1Cl`, the figures for the inhibition in assay [1], in assay [2] and in assay [3] were 0.42%, 4.4% and 2%, respectively.
The corresponding values for `Cc1cc(=NN=Cc2ccccc2Cl)c2ccc(F)cc2[nH]1` are 6.47%, 6.14% and 3.93%.
In the case of `COc1ccc2nc(N3CCNCC3)nc(NCCCc3ccccc3)c2c1`, the values for the inhibition in assay [1], in assay [2] and in assay [3] were 5.1%, 2.65% and 0%, respectively.
Take `COc1ccc(NC(=O)/C=C/c2ccccc2Cl)cc1OCCN1CCC(c2nc3ccccc3[nH]2)CC1`: the inhibition in assay [1] came to 3.22%; in assay [2] it was 1.68%; in assay [3] it was 2.78%.
On to `CCCN(c1ccc(C(F)(F)F)cc1[N+](=O)[O-])S(=O)(=O)C(c1ccccc1)c1ccc(C(F)(F)F)cc1[N+](=O)[O-]` (stereo not given), for which the inhibition in assay [1] was -0.48%; in assay [2], 6.88%; in assay [3] it was -1.01%.
The corresponding values for `CN1CC(c2ccccc2)c2cc(O)c(CN3CCCCC3)cc2CC1Cc1ccccc1` (stereo not given) are 9.54%, 7.19% and 6.78%.
On to `COC(=O)c1c(C#N)c(OC)cc(O)c1CSC[C@H](Nc1nc(-c2ccc([N+](=O)[O-])cc2)cs1)C(=O)NCCN1CCCCC1`, for which the inhibition in assay [1] is -1.73%; in assay [2], 0.29%; in assay [3] it was -0.42%.
The corresponding values for `O=C(/C=C/c1ccc(Cl)c(Cl)c1)NCCCCCN1CCC(c2cn[nH]c2-c2ccccc2)CC1` are 4.33%, 3.45% and 1.87%.
The corresponding values for `CCCCCCCN(CCCCCCC)CCCC(=O)Nc1ccnc2ccc(OC)cc12` are 1.2%, 1.31% and -1.2%.
Taken in the same sequence, the figures for `CCCCCCC(N)c1ccc(OCCCOc2ccc(C(N)CCCCCC)cc2)cc1` (stereo not given) were 107%, 106% and 109%.
